The campaign covered roughly 410,000 compounds. About 310 (0.076%) were called active. Roughly 2% stayed inconclusive and do not appear here. The call rests on the fitted dose curve; in most records, active means well fitted activation curve with a large enough effect; inconclusive means small, poorly fitted or top-dose-only effect, or another doubt; inactive means no such curve, though single readings can be large or run the other way. The list comes from a sample in which actives are over-represented; it also holds similar structures and randomly drawn compounds. Where a call stands in place of a potency, no number is given.
Potency means the concentration at half of the fitted maximal effect.

Parathyroid hormone/parathyroid hormone-related peptide receptor (Homo sapiens), sequence (Q03431 whole entry, looked up): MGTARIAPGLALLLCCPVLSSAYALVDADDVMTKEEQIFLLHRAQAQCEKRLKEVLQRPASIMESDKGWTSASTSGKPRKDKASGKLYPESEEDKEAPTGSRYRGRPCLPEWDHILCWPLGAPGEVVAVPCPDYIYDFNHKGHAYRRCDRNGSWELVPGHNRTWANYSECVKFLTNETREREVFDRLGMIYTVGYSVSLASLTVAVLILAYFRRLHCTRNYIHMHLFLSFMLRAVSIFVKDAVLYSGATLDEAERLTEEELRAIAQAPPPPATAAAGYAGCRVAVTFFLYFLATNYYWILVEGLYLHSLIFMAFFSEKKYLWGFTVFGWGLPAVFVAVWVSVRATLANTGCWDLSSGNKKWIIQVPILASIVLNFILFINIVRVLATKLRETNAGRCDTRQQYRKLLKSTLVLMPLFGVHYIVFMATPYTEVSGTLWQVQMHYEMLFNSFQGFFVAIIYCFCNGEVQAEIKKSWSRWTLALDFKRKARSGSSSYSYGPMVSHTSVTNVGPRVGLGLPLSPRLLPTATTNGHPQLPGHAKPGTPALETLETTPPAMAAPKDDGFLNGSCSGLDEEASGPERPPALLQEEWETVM

This experiment addresses Parathyroid hormone/parathyroid hormone-related peptide receptor (Homo sapiens) (UniProt Q03431). The experiment in a line: qHTS for PTHR1 Agonists: Primary Screen. Further: nearly all actives have a fitted effect of over 55% in size. To be noted: HEK293 GP2 PTHR1 cells, GloSensor cAMP luminescence, 1 h; series mostly up to 115 µM. The text has this: The goal of the proposed studies is to discover new compounds that act as potent agonists on the parathyroid hormone receptor type-1 (PTHR1). The PTHR1 plays critical roles in maintaining blood calcium and phosphate levels, as well as in controlling bone remodeling. PTHR1 agonists could thus be useful for treating diseases such as hypoparathyroidism and osteoporosis. In the former disease, an agonist drug would help maintain normal blood calcium and phosphate levels under conditions of parathyroid hormone deficiency. In the latter disease, an agonist drug would stimulate new bone formation and thus reduce the risk of fracture, under conditions of bone fragility, as occurs in aging.
To that end, we performed a quantitative high-throughput screening (qHTS) of the Molecular Libraries Probe Centers Network (MLPCN) compound libraries at the NIH Chemical Genomics Center (NCGC) for the parathyroid hormone receptor type-1 (PTHR1) using a unique HEK-293-derived cell line (GP2) that expresses the PTHR1 and a glosensor cAMP reporter construct.
NIH Molecular Libraries Probe Production Centers Network [MLPCN]
NIH Chemical Genomics Center [NCGC]
Assay Submitter (PI): Thomas Gardella, Massachusetts General Hospital
4 microL are dispensed into a 1536-well micro plate to yield 3,000 cells/well. The plates are then incubated overnight, after which 4 microL of 0.5 mM of BIoTium Luciferin plus 0.5 mM IBMX are added. They are then incubated at 37 degree for one hour before 23 nL of compounds are added through pinning and then incubated at 37 degree again for another hour. After the plates are kept at room temperature for 15 min before they are read on the ViewLux to measure luminescence.
(In qHTS, concentration-response curves come from the screen itself.)
Turning to `CCc1nc2sc3c(Cl)ncnc3c2c2c1CCCC2`, the Potency result is “inactive”.
The entry for `CC1CCN(S(=O)(=O)c2ccc3c(c2)N(CC(=O)NCc2ccccc2Cl)C(=O)CO3)CC1` is “inactive”.
For `Cc1oc2ccc(O)c(CN3CCCCC3)c2c1C(=O)Nc1cccc(C(F)(F)F)c1`, the Potency entry is “inactive”.
The figure for `CC(C)CN(Cc1c(O)ccc2c(=O)c(-c3ccccc3)coc12)CC(C)C` is 35.5 µM (active); for `CCCCC(=O)OC1=CN(Cc2ccccc2)S(=O)(=O)c2ccccc21` it is “inactive”; for `NS(=O)(=O)c1ccc(CCNC(=O)CCCCCn2c(=O)[nH]c3ccccc3c2=O)cc1` it is “inactive”.
The entry for `COc1cc(C(=O)NCCS(=O)(=O)N2CCN(c3ccccc3)CC2)cc(OC)c1OC` is “inactive”; for `COc1ccccc1-c1cc2nc(C)c(CCC(=O)NC3CCCCC3)c(C)n2n1` it is “inactive”; for `CC(C)(C)c1ccc(C(=O)NCC(c2ccco2)S(=O)(=O)c2ccc(F)cc2)cc1` (configuration not stated) it is “inactive”.
The entry for `O=C(NCCc1ccccc1)C(=O)NCC(c1ccco1)S(=O)(=O)c1ccccc1` (configuration not stated) is “inactive”; for `CCOC(=O)C1CCN(c2ncnc3c2c(-c2ccccc2)cn3-c2cccc(C)c2)CC1` it is “inactive”.
In the case of `CCC(C)c1ccc2oc(-c3ccc(NC(=O)c4cc5ccccc5o4)cc3)nc2c1` (configuration not stated), the Potency entry is “inactive”.
With `COc1ccc(CNc2nc(-c3ccc(Cl)cc3)cc(C(F)(F)F)n2)cc1`, the Potency entry was “inactive”.
The entry for `CCCCN(C)CCCNC(=O)CN1N=C(c2ccc(OC)cc2)CCC1=O` is “inactive”; for `Cn1c(=O)sc2cc(NS(=O)(=O)c3ccc(C(C)(C)C)cc3)ccc21` it is “inactive”; for `CCC(=O)N1CCc2cc(CNC(=O)Nc3ccccc3Cl)ccc21` it is “inactive”.
Regarding `COc1ccc2c(c1)c(=O)c(C(=O)c1ccccc1)cn2CC(=O)Nc1ccc2c(c1)OCCO2`, the Potency entry was “inactive”.
For `CCN(C(=O)Cn1c(=O)nc(-c2ccccc2)c2cc(Cl)ccc21)c1cccc(C)c1`, the Potency result was “inactive”.
In the case of `CCN(CC)c1ccc(NC(=O)Cn2nc3c(cc2=O)CCCC3)c(C)c1`, the Potency entry is “inactive”.
The figure for `Cc1cccc(C)c1-n1ncc(C(=O)NCCCN2CCCCC2)c1C1CCN(C(=O)OC(C)(C)C)CC1` is 14.1 µM (active); for `Cc1c(C(=O)NCc2ccccc2Br)oc2ccc3c(c12)C(=O)CC(C)(C)O3` it is “inactive”; for `O=C(NCCc1ccccc1)c1ccc2c(c1)N(Cc1ccc(F)cc1)C(=O)c1ccccc1S2(=O)=O` it is “inactive”.
The entry for `Cc1ccc(C(=O)Nc2cc3c(cc2N2CCCC2)n(C)c(=O)c(=O)n3C)cc1` is “inactive”.
With `Fc1ccc(-n2ncc3c(Nc4ccc(Oc5ccccc5)cc4)ncnc32)cc1`, the Potency result was “inactive”.
The entry for `CCN(CC)S(=O)(=O)c1ccc2c(c1)N(CC(=O)NCc1ccccc1)C(=O)CS2` is “inactive”; for `CCOc1ccc(OCC)c(NS(=O)(=O)c2ccc3[nH]c(=O)ccc3c2)c1` it is “inactive”.
The entry for `CCOc1ccccc1N(CC)C(=O)Nc1cn(C)c(=O)c2ccccc12` is “inactive”; for `COc1ccc(N2CCN(S(=O)(=O)c3ccc(-c4coc(C)n4)cc3)CC2)cc1` it is “inactive”; for `Cc1ccc(Cc2cnc(N)s2)o1` it is 3.55 µM (active).
The entry for `Cc1cc(C)cc(NC(=O)CSc2nc(=O)n(CCN3CCOCC3)c3c2CCC3)c1` is “inactive”.
For the compound `COc1ccccc1CNC(=O)CS(=O)(=O)c1cccc2nsnc12`, the Potency entry is “inactive”.
The entry for `COc1ccc(NC(=O)C2CCN(c3ccc(Sc4ccc(C)cc4)nn3)CC2)c(OC)c1` is “inactive”; for `COc1ccccc1CNC(=O)Cn1nc(C)c2nn(-c3ccc(Cl)cc3)c(C)c2c1=O` it is “inactive”; for `COC(=O)c1ccc(NC(=O)CCc2c(C)nc3c(c(C)nn3-c3ccc(C)cc3)c2C)cc1` it is “inactive”.
The entry for `COc1ccc(OC)c(-n2nnc(-c3nc(-c4cc(OC)c(OC)c(OC)c4)no3)c2C)c1` is “inactive”; for `CCC1=Nc2cc(C(=O)NCCCOC(C)C)ccc2Sc2ccc(C)cc21` it is “inactive”; for `CCOC(=O)c1c(S(=O)(=O)N2CCCC(C(=O)NCc3ccc(F)cc3)C2)c(C)n(CC)c1C` (configuration not stated) it is “inactive”.
As to `COc1cccc(CNC(=O)C2CCN(S(=O)(=O)c3ccc4c(ccn4C)c3)CC2)c1`, the Potency entry is “inactive”.
For the compound `Cc1cc(C)c(NC(=O)CCc2c(C)nc3c(c(C)nn3C(C)(C)C)c2C)c(C)c1`, the Potency entry was “inactive”.
The entry for `CCOc1ccccc1CNC(=O)Nc1cn(CC(C)C)c(=O)c2ccccc12` is “inactive”.
The entry for `CCOC(=O)N1CCc2c(sc3c2C(=O)NC(c2ccccc2F)N3)C1` (configuration not stated) is “inactive”; for `CCCn1c2ccccc2c2cnn(CC(=O)N(C)c3ccccc3CC)c(=O)c21` it is “inactive”.
The entry for `Cc1ccc(NC(=O)CN2C(=O)CC(C)Sc3ccccc32)c(C)c1` (configuration not stated) is “inactive”; for `CCc1cccc(C)c1NS(=O)(=O)c1ccc(-c2cc(C)no2)s1` it is “inactive”.
With `CCOC(=O)c1ccccc1NC(=O)c1sc2nc(-c3ccc(F)cc3)cn2c1C`, the Potency entry is “inactive”.
The entry for `O=c1c2cccnc2n(Cc2cccc(F)c2)c(=O)n1Cc1ccccc1Cl` is “inactive”.
Take `Cc1ccn2c(Nc3ccc4c(c3)OCCO4)c(-c3ccc(C)s3)nc2c1`: the Potency entry was “inactive”.
In the case of `Cc1ccc(NC(=O)CSc2nc3c(c(=O)[nH]2)CN(Cc2ccc4c(c2)OCO4)CC3)cc1C`, the Potency result was “inactive”.
For `Cc1ccc(C)c(NC(=O)Cn2ccn(-c3ccc(F)cc3)c(=O)c2=O)c1`, the Potency result was “inactive”.
The entry for `COCCNS(=O)(=O)c1cc(-c2nn3c(C)nnc3c3ccccc23)ccc1C` is “inactive”; for `COc1ccc(N2CCN(Cc3nc4c(c(=O)[nH]c(=O)n4C)n3Cc3ccc(Cl)cc3)CC2)cc1` it is “inactive”.
The entry for `CCOc1cc(CNC(=O)c2sc3ncnc(N(C)C4CCCCC4)c3c2C)ccc1OC` is “inactive”.

These data come from PubChem BioAssay AID743266 (National Center for Advancing Translational Sciences (NCATS), 2014).
